Legend:
[1] = target: Sphingosine kinase 1 (Homo sapiens) (UniProt Q9NYA1); conditions: at 1 µM;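 note: mean SPHK1 inhibition value reported from the GSK PKIS kinase panel screen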
[2] = target: T1, Sphingosine kinase 2 (Homo sapiens) (UniProt Q9NRA0); conditions: at 0.1 µM
T1 sequence (whole entry): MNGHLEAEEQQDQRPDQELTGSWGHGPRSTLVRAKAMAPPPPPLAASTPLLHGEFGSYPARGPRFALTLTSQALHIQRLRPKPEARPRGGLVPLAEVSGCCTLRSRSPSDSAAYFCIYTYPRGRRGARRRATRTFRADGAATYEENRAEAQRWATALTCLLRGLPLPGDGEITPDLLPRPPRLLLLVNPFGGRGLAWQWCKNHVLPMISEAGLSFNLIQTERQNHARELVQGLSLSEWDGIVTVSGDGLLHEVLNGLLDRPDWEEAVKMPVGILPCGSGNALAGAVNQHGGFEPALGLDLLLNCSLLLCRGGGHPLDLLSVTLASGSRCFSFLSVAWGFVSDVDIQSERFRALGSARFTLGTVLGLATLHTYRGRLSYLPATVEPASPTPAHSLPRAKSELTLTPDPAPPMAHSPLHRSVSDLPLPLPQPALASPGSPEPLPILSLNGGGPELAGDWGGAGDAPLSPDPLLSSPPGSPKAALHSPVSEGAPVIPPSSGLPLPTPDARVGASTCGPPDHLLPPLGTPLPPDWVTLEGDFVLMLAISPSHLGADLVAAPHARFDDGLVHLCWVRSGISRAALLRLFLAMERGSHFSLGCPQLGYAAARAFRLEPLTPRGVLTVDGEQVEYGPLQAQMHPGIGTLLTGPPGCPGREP

[3] = target: T1, Sphingosine kinase 2 (Homo sapiens); conditions: at 1 µM
[4] = target: Casein kinase II subunit alpha (Homo sapiens) (UniProt P68400); conditions: at 0.1 µM
[5] = target: Casein kinase II subunit alpha (Homo sapiens) (UniProt P68400); conditions: at 1 µM
[6] = target: T2, Inhibitor of nuclear factor kappa-B kinase subunit alpha (Homo sapiens) (UniProt O15111); conditions: at 0.1 µM
T2 sequence (whole entry): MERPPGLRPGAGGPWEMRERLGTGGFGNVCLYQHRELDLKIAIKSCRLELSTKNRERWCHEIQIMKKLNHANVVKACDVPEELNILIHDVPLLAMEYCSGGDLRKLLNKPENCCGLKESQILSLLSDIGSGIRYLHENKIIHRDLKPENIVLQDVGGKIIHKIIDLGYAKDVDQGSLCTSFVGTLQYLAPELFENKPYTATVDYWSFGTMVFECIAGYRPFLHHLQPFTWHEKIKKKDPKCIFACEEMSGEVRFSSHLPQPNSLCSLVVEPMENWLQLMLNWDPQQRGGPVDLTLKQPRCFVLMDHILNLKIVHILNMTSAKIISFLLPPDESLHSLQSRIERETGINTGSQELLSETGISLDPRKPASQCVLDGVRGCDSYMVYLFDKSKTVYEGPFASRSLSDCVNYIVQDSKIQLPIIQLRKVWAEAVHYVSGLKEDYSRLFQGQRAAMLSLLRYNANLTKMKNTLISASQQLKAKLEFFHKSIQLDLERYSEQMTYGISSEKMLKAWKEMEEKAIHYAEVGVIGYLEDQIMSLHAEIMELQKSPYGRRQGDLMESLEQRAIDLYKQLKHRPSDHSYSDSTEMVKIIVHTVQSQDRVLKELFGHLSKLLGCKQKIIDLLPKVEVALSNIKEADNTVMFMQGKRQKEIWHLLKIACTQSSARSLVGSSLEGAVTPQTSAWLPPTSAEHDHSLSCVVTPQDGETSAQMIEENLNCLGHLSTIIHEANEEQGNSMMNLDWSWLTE

[7] = target: T2, Inhibitor of nuclear factor kappa-B kinase subunit alpha (Homo sapiens); conditions: at 1 µM
[8] = target: T3, Inhibitor of nuclear factor kappa-B kinase subunit beta (Homo sapiens) (UniProt O14920); conditions: at 0.1 µM
T3 sequence (whole entry): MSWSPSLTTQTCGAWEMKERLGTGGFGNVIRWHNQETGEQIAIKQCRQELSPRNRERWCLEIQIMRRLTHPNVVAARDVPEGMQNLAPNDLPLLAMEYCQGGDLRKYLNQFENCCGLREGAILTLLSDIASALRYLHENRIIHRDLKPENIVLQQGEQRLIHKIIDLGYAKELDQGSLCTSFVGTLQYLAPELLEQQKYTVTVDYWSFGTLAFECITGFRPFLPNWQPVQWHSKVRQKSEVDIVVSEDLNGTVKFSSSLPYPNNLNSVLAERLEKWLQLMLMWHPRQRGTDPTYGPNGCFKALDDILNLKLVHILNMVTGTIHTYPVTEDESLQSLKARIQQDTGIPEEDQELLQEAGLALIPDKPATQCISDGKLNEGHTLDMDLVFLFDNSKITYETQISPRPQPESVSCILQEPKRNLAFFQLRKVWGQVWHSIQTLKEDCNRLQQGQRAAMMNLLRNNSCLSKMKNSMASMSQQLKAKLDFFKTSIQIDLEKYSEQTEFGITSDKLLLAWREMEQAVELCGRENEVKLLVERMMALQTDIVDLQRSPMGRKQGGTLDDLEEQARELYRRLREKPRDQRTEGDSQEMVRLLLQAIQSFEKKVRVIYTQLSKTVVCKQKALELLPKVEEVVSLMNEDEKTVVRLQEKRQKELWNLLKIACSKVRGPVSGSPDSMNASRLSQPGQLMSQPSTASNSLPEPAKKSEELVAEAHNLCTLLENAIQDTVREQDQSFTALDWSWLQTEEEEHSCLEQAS

[9] = target: T3, Inhibitor of nuclear factor kappa-B kinase subunit beta (Homo sapiens); conditions: at 1 µM
[10] = target: T4, Inhibitor of nuclear factor kappa-B kinase subunit epsilon (Homo sapiens) (UniProt Q14164); conditions: at 0.1 µM
T4 sequence (whole entry): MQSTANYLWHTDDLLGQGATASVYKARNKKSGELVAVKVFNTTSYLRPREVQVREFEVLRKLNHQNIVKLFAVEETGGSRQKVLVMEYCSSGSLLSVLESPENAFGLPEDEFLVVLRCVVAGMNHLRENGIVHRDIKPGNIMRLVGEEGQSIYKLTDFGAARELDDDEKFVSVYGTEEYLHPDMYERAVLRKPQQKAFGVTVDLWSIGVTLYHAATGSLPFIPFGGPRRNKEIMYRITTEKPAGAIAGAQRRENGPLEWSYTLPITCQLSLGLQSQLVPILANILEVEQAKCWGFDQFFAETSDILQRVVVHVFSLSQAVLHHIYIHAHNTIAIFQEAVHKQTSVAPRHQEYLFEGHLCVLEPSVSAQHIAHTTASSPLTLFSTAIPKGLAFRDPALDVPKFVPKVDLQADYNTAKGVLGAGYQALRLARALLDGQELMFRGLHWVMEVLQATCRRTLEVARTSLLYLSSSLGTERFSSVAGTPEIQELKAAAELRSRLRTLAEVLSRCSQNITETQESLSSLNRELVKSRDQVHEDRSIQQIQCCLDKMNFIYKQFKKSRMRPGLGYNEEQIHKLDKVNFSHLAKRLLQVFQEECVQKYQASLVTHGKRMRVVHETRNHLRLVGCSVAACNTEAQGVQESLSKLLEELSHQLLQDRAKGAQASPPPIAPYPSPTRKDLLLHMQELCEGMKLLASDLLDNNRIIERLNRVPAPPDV

[11] = target: T4, Inhibitor of nuclear factor kappa-B kinase subunit epsilon (Homo sapiens); conditions: at 1 µM
[12] = target: T5, Serine/threonine-protein kinase Nek1 (Homo sapiens) (UniProt Q96PY6); conditions: at 0.1 µM
T5 sequence (whole entry): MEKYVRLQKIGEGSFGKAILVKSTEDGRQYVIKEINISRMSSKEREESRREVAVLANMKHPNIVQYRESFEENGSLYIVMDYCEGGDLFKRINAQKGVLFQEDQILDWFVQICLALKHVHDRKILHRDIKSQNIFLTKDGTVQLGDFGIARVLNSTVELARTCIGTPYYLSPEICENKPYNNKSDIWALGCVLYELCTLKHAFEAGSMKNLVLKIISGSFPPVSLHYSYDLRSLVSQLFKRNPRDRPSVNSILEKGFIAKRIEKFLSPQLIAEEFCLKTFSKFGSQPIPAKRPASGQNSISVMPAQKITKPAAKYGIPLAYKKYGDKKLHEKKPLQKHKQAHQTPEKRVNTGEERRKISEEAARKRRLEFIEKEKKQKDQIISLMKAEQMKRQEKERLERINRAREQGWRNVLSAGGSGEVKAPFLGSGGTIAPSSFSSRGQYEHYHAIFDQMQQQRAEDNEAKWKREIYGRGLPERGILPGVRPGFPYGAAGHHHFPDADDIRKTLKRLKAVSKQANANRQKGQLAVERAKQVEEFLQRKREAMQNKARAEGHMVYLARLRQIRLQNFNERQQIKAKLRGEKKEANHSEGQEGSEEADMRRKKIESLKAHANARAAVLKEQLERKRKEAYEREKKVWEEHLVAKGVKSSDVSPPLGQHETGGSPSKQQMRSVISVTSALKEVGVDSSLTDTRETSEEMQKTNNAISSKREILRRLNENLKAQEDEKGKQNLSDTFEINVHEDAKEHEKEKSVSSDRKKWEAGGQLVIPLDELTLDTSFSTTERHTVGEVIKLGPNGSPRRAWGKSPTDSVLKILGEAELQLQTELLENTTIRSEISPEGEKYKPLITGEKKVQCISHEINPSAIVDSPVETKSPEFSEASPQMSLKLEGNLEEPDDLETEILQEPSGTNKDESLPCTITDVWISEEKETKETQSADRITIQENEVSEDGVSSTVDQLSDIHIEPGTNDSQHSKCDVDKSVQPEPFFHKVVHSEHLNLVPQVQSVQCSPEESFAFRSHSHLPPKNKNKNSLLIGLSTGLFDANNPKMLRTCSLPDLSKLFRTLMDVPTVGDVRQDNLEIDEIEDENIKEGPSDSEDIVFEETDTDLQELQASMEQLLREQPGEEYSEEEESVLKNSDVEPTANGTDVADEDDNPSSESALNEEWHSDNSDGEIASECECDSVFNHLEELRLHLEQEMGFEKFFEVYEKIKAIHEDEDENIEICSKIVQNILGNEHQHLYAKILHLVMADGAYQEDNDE

[13] = target: T5, Serine/threonine-protein kinase Nek1 (Homo sapiens); conditions: at 1 µM
[14] = target: T6, Serine/threonine-protein kinase Nek2 (Homo sapiens) (UniProt P51955); conditions: at 0.1 µM
T6 sequence (whole entry): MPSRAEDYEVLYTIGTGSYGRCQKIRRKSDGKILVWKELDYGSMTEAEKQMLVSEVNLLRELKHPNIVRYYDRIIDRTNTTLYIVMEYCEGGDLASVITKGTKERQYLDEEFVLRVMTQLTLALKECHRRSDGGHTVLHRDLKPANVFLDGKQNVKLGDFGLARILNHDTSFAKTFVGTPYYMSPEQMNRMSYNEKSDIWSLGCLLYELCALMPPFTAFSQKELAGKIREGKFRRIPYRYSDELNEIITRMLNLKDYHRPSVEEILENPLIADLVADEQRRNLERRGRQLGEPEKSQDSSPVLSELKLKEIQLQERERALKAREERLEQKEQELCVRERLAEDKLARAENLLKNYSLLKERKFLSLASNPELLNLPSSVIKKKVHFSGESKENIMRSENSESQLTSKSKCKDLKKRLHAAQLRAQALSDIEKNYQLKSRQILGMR

[15] = target: T6, Serine/threonine-protein kinase Nek2 (Homo sapiens); conditions: at 1 µM
[16] = target: Serine/threonine-protein kinase Nek6 (Homo sapiens) (UniProt Q9HC98); conditions: at 0.1 µM
[17] = target: Serine/threonine-protein kinase Nek6 (Homo sapiens) (UniProt Q9HC98); conditions: at 1 µM
[18] = target: Serine/threonine-protein kinase Nek7 (Homo sapiens) (UniProt Q8TDX7); conditions: at 0.1 µM
[19] = target: Serine/threonine-protein kinase Nek7 (Homo sapiens) (UniProt Q8TDX7); conditions: at 1 µM
[20] = target: T7, Serine/threonine-protein kinase Nek9 (Homo sapiens) (UniProt Q8TD19); conditions: at 0.1 µM;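 note: reported value is the mean percent inhibition of NEK9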
T7 sequence (whole entry): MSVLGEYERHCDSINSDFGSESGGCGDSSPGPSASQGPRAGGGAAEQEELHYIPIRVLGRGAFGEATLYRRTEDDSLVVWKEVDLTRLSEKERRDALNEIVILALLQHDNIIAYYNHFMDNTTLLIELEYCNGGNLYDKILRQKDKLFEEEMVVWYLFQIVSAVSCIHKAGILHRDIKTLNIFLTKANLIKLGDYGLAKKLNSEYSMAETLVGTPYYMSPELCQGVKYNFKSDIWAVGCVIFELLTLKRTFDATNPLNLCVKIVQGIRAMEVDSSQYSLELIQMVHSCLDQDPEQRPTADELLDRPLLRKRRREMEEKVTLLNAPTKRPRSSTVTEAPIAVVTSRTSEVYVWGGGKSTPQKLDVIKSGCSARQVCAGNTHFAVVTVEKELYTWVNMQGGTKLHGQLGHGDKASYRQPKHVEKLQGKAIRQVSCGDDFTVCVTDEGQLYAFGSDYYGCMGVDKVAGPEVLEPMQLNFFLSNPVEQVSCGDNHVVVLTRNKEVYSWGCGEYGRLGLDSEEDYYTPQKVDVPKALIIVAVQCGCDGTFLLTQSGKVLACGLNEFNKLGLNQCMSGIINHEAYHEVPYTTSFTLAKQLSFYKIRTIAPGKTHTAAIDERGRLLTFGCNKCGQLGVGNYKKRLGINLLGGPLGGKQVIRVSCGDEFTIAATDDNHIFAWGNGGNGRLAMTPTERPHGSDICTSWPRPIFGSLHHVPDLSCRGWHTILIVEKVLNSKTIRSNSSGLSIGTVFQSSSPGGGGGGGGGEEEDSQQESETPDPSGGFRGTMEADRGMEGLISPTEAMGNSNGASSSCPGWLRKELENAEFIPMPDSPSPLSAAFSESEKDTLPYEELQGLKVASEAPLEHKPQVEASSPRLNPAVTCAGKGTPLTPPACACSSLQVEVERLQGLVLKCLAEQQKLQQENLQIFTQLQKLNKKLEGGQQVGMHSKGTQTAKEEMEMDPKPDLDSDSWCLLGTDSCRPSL

Chain of Serine/threonine-protein kinase Nek6 (Homo sapiens) (Q9HC98 whole entry): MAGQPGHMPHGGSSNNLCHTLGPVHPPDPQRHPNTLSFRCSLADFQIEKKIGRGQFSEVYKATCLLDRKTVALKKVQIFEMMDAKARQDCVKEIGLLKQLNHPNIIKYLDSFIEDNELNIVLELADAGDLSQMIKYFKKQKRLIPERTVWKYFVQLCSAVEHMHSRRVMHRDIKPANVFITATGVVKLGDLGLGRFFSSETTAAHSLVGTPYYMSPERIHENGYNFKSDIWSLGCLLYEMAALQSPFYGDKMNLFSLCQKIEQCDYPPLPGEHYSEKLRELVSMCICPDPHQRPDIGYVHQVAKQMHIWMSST
Chain of Serine/threonine-protein kinase Nek7 (Homo sapiens) (Q8TDX7 whole entry, looked up): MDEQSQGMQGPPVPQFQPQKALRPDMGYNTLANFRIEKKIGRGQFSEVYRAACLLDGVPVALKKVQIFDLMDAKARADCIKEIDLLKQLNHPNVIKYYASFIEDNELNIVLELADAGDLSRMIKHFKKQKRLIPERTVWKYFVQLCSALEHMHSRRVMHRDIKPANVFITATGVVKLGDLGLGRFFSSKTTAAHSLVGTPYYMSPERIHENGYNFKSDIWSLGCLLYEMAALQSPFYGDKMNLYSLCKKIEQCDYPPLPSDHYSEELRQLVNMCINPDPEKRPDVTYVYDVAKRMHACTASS
Chain of Casein kinase II subunit alpha (Homo sapiens) (P68400 whole entry, looked up): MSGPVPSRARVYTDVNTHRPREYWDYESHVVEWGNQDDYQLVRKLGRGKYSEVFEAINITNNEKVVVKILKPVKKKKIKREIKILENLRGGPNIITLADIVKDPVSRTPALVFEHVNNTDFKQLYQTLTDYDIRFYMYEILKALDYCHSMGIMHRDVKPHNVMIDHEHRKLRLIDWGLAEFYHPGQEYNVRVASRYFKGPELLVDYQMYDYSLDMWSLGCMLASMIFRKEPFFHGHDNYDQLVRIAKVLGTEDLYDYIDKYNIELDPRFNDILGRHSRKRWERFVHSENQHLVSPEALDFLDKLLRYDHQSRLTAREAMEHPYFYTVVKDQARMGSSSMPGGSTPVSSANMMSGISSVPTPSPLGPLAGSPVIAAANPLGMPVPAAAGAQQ
Chain of Sphingosine kinase 1 (Homo sapiens) (Q9NYA1 whole entry): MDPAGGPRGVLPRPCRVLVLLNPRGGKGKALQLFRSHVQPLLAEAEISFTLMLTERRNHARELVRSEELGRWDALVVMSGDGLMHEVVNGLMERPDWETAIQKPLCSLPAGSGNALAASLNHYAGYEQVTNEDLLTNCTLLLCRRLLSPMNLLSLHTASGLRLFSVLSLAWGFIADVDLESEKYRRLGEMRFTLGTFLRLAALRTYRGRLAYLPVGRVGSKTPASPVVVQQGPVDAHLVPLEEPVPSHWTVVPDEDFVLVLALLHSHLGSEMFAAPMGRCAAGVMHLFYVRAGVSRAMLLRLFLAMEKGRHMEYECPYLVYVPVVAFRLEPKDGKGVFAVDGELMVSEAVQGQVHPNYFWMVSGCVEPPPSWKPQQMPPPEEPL

Which inhibition [1] does the source give for COC(=O)Nc1nc2cc(Oc3cccc(NC(=O)Nc4cc(C(F)(F)F)ccc4F)c3)ccc2[nH]1 here?
Its inhibition is 2.3%.

What about the inhibition [2] of the same compound?
The inhibition was 0%.

What about the inhibition [3] of the same compound?
The inhibition was 0.65%.

And the inhibition [4]?
The inhibition was -0.44%.

What about the inhibition [5] of the same compound?
Its inhibition is -0.84%.

And the inhibition [6]?
Its inhibition is -3.67%.

What about the inhibition [7] of the same compound?
Its inhibition is 4.99%.

And the inhibition [8]?
Its inhibition is 0.52%.

What about the inhibition [9] of the same compound?
The inhibition was 1.91%.

What about the inhibition [10] of the same compound?
The inhibition was 1.54%.

And the inhibition [11]?
Its inhibition is 0.25%.

What about the inhibition [12] of the same compound?
Its inhibition is -0.22%.

What about the inhibition [13] of the same compound?
The inhibition was 2.32%.

And the inhibition [14]?
The inhibition was 0.79%.

And the inhibition [15]?
Its inhibition is 0.72%.

What about the inhibition [16] of the same compound?
The inhibition was 1.5%.

And the inhibition [17]?
The inhibition was 0.11%.

What about the inhibition [18] of the same compound?
The inhibition was 2.69%.

And the inhibition [19]?
Its inhibition is 1.59%.

And the inhibition [20]?
Its inhibition is -4.74%.

Source: ChEMBL document CHEMBL1961873, “Compounds: GSK PKIS; Assays: Nanosyn kinase panel” (2012)
